Records with an inconclusive call do not appear. Active and inactive are the calls of the source. The call rests on the fitted dose curve; in most records, active means well fitted inhibition curve with a large enough effect; inconclusive means small, poorly fitted or top-dose-only effect; inactive means no such curve, though single readings can be large or run the other way.
assay: BET inhibitor-based combinations targeting novel dependencies in MECOM-rearranged (r) AML: SET-2 cell line (AID 2202231); settings: SET-2 AML cells viability, CellTiter-Glo luminescence, 48 h; viability: active compounds read low, series mostly up to about 46 µM; further: nearly all actives have a fitted effect of over 35% in size;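 on viability: plate controls were DMSO treated cells for no effect and wells without cells for full effect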
Summary of the method: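 AML cell lines seeded at 500 cells/well, treated with 11-point dose curves for 48 h. Viability by CellTiter-Glo luminescence, normalised to DMSO and empty wells; activity expressed as AUC and per-cell-line Z-transformed AUC.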
Potency means the concentration at half of the fitted maximal effect.

| Structure (SMILES) | viability | Potency |
| --- | --- | --- |
| Clc1cccc(C(c2ccc3nc[nH]c3c2)n2ccnc2)c1 (stereo not given) | 113% (inactive) | – |
| NS(=O)(=O)c1ccc(Cc2c(-c3cccc(-c4ccccc4)c3)nn(-c3nc(C(=O)O)cs3)c2CC2CC2)cc1 | 106% (inactive) | – |
| C[C@]12CC[C@@H]3c4ccc(O)cc4CC[C@H]3[C@@H]1C[C@@H](O)[C@@H]2O | 109% (inactive) | – |
| CC(C)(C)c1nc2c3cc[nH]c(=O)c3c3cc(F)ccc3c2[nH]1 | – | 1.18 µM (active) |
| CS(=O)(=O)c1ccc(-c2cnc(NCc3ccco3)n3cnnc23)cc1 | 108% (inactive) | – |
| CC(=O)O/N=C1/C(c2c(O)[nH]c3cc(Br)ccc23)=Nc2ccccc21 | – | 14.8 µM (active) |
| CC(C)(C)S(=O)(=O)c1ccc2nccc(Nc3n[nH]c4ccc(F)cc34)c2c1 | 104% (inactive) | – |
| Nc1nc2cc(-c3ccc4ncc(C(=O)N5CCOCC5)n4c3)ccc2o1 | 99.4% (inactive) | – |
| COc1ccc(C(=O)N2CCN(C(=O)/C=C/c3ccc(Br)cc3)CC2)cc1 | 111% (inactive) | – |
| Cc1cc(O)c(-c2ccc([C@@H](C)CN)cc2)c2c1[nH]c(=O)c1sccc12 | – | 0.372 µM (active) |
| CCn1c(=O)c2c(nc(/C=C/c3ccc(OC)c(OC)c3)n2C)n(CC)c1=O | 107% (inactive) | – |
| Cc1c(C(=O)Nc2ccc(Oc3ccnc4[nH]cc(-c5ccccc5)c34)c(F)c2)c(=O)n(-c2ccc(F)cc2)n1C | 96.3% (inactive) | – |
| C=C1CCC[C@]2(C)C=C3OC(=O)C(C)=C3C[C@@H]12 | 112% (inactive) | – |
| Cc1ccc2cc(-c3c(C)ccc(C(=O)c4c(-c5ccccc5)n(C)n(-c5ccccc5)c4=O)c3N)ccc2n1 | 92.3% (inactive) | – |
| NC1=N[C@@]2(c3cc(NC(=O)c4ccc(F)cn4)ccc3F)COC[C@H]2CS1 | 112% (inactive) | – |
| CC(/C=C/[C@@H]1C[C@]1(C)c1ccc2c(c1)C(C)(C)CCC2(C)C)=C\C(=O)O | 110% (inactive) | – |
| Nc1nc(OC(c2ccc(-c3cccc(F)c3)cc2)C(F)(F)F)cc(-c2ccc(C[C@@H](N)C(=O)O)cc2)n1 (stereo not given in full) | 100% (inactive) | – |
| FC(F)(F)c1ccc(CNc2ccc(Cc3c[nH]c4ncc(Cl)cc34)cn2)cn1 | 110% (inactive) | – |
| CC1=C(/C=C/C(C)=C/C=C/C(C)=C/C=C/C=C(C)/C=C/C=C(C)/C=C/C2=C(C)CCCC2(C)C)C(C)(C)CCC1 | 103% (inactive) | – |
| CS(=O)(=O)c1ccc([C@@H](CC2CCCC2)C(=O)Nc2nccs2)cc1 | 79.4% (inactive) | – |

| Structure (SMILES) | viability | Potency |
| --- | --- | --- |
| C=CC[C@@H]1/C=C(\C)C[C@H](C)C[C@H](OC)[C@H]2O[C@@](O)(C(=O)C(=O)N3CCCC[C@H]3C(=O)O[C@H](/C(C)=C/[C@@H]3CC[C@@H](O)[C@H](OC)C3)[C@H](C)[C@@H](O)CC1=O)[C@H](C)C[C@@H]2OC | 51.4% (inactive) | – |
| C=CC(=O)Nc1cc(N2CCN(CC)CC2)ccc1Nc1cc(N(C)C(=O)Nc2c(Cl)c(OC)cc(OC)c2Cl)ncn1 | 112% (inactive) | – |
| C[C@H](Nc1nc(N[C@H](C)C(F)(F)F)nc(-c2cccc(Cl)n2)n1)C(F)(F)F | 120% (inactive) | – |
| O=C(N[C@@H](c1ccccc1)[C@@H]1CCCCN1)c1cccc(C(F)(F)F)c1Cl | – | 1.18 µM (active) |
| Cc1cc(-c2ccc(CC(=O)Nc3ccc(-c4cccnc4)cc3)cc2)ccn1 | – | 16.6 µM (active) |
| Cc1cc(Nc2cc(N)ncn2)c(=O)n2c1C(=O)NC21CCCCC1 | 117% (inactive) | – |
| O=C(Nc1nccs1)C(c1cc(F)ccc1O)N1Cc2ccccc2C1=O (stereo not given) | – | 18.6 µM (active) |
| CN(CCOc1ccc(-c2ccc3c(c2)OCO3)cc1C(C)(C)C)CC(=O)O | 105% (inactive) | – |
| CNC(=O)Cn1cc(-c2ccc3c(c2)C(F)CC32NC(=O)N(CC(=O)N(Cc3ccc(F)cc3)C(C)C(F)(F)F)C2=O)cn1 (stereo not given) | – | 3.72 µM (active) |
| C[C@H]1CN(C2COC2)CCN1c1ccc(Nc2cc(-c3ccnc(N4CCn5c(cc6c5CC(C)(C)C6)C4=O)c3CO)cn(C)c2=O)nc1 | 121% (inactive) | – |
| O=C(NO)c1cnc(NC2(c3ccccc3)CC2)nc1 | – | 6.61 µM (active) |
| COc1cc(OC)c(NC(=O)Nc2cc(C)on2)cc1Cl | 115% (inactive) | – |
| O=C1OC(COc2ccccc2[N+](=O)[O-])CC1Cc1ccccc1 (stereo not given) | 112% (inactive) | – |
| Cn1cc(C2=C(c3cn(C)c4cc([N+](=O)[O-])ccc34)C(=O)NC2=O)c2ccccc21 | – | 2.35 µM (active) |
| O=C(O)CCC=CCC[C@@H]1[C@H](N2CCCCC2)[C@@H](O)C[C@@H]1OCc1ccc(-c2ccccc2)cc1 | – | 1.18 µM (active) |
| CC(C)=CCC/C(C)=C/CC/C(C)=C/CSc1ccccc1C(=O)O | 106% (inactive) | – |
| CCC[C@H](Nc1nc(-c2ccc(NC(=O)NCC)c(OC)c2)ncc1C)c1cccnc1 | – | 0.118 µM (active) |
| CN(C)c1ccccc1CN1CCCN(Cc2ccccc2N(C)C)C1c1ccncc1 | 99.7% (inactive) | – |
| C=CC(=O)N[C@H]1CN(c2nc(Nc3cn(C)nc3OC)c3ncn(C)c3n2)C[C@@H]1F | 87.8% (inactive) | – |
| O=C1NC(=O)/C(=C\c2ccc(-c3ccc(F)cc3)o2)S1 | – | 20.9 µM (active) |

Reference: PubChem BioAssay (NCATS)
